# Assay results taken from PubChem BioAssay (NCATS).
# Inconclusive results are not listed. Where a call stands in place of a potency, no number is given. A number with no mark means an inactive call. The source made the active and inactive calls. Calls come from the whole dose curve; as a rule, active = well fitted curve in the direction sought with a large enough effect; inconclusive = small, poorly fitted or top-dose-only effect, or another doubt; inactive = no such curve, though single readings can be large; an effect the other way counts as inactive or inconclusive.
# Tests used:
# PA-1 = assay: Primary qHTS to identify gynecologic anti-cancer compounds using libraries of approved drugs and bioactive compounds (AID 1345084); conditions: Gynecologic cancer cell panel viability, ATPlite luminescence, 48 h; series mostly up to 57.5 µM; note: nearly all actives have a fitted effect of over 55% in size
# Method in brief: (§1)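 Cells, 1,000 per well, plated 16 h, then exposed 48 h at 37 C to compounds. Viability by ATPlite luminescence after 15 min at room temperature.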
# SKOV3 = assay: as above; conditions: Gynecologic cancer cell panel viability, ATPlite luminescence, 48 h; series mostly up to 57.5 µM
# Method in brief: as §1
# Tov-21-G = assay: as above; conditions: Gynecologic cancer cell panel viability, ATPlite luminescence, 48 h; series mostly up to 57.5 µM
# Method in brief: as §1
# Tov112D = assay: as above; conditions: Gynecologic cancer cell panel viability, ATPlite luminescence, 48 h; series mostly up to 57.5 µM
# Method in brief: as §1
# [1] = qHTS assay to identify inhibitors of the type 1 interferon - major histocompatibility complex class I in skeletal muscle: Counter screen cell viability and HiBit confirmation (AID 1347412); conditions: iHSKM muscle cells + IFN-b, HiBiT or CellTiter-Glo, 24 h; for activity change, negative = inhibition: Viability, at 45.9 µM (top of the series); for Potency: HiBiT; for all read-outs here: nearly all actives have a fitted effect of over 60% in size
# Method in brief: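 CRISPR HLA-B*08:01-HiBit immortalized human myoblasts (C25cl48) stimulated with 4 ng/ml IFN-beta and compounds (12-point 1:3, top 46 uM final) for 24 h at 37 C. Duplicate plates read by HiBit lytic luminescence or CellTiter Glo ATP.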
# [2] = Drug repurposing screens with cells derived from glioblastoma tumor samples (AID 1345199); conditions: GBM patient neurospheres viability, ATP luminescence, 48 h; note: nearly all actives have a fitted effect of over 40% in size
# Method in brief: (§2)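 Primary testing used CD133+ neurospheres from four GBM patients, seven concentrations, 48 h exposure and ATP-based viability; confirmation added three slower-growing patient lines.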
# astro = assay: as above; conditions: viability, ATP luminescence, 48 h; series mostly up to 45.9 µM
# Method in brief: as §2
# [3] = at 45.9 µM (top of the series), tumour line B
# [4] = at 45.9 µM (top of the series), tumour line D
# [5] = at 46.1 µM (top of the series), tumour line C
# Potency is the fitted concentration of half-maximal effect.
structure (smiles),measurement,setting,value
Cc1ccc(CNc2ncnc3ccc(-c4ccc(CO)o4)cc23)o1,Potency,PA-1,inactive
same,Potency,SKOV3,inactive
same,Potency,Tov-21-G,inactive
same,Potency,Tov112D,inactive
C/C1=C/CCC2=CC(OC2=O)C(C)(C)/C=C/C1=O (configuration not stated),Potency,PA-1,8.91 µM (active)
same,Potency,SKOV3,12.6 µM (active)
same,Potency,Tov-21-G,8.91 µM (active)
same,Potency,Tov112D,20 µM (active)
CCC(C)C(=O)O[C@H]1[C@@H](OC(=O)c2ccoc2)C[C@](C)(O)[C@]23OC(C)(C)[C@H](C[C@H](OC(=O)c4ccoc4)[C@]12COC(C)=O)[C@H]3OC(C)=O (some centres not stated),Potency,PA-1,inactive
same,Potency,SKOV3,inactive
same,Potency,Tov-21-G,inactive
same,Potency,Tov112D,inactive
Cc1nc(C(=O)N2CCC[C@H]2Cc2nnc(-c3ccccc3)o2)c(-c2ccccc2F)s1,Potency,PA-1,inactive
same,Potency,SKOV3,inactive
same,Potency,Tov-21-G,inactive
same,Potency,Tov112D,inactive
COc1c(C(O)CC(C)C)ccc2c1C(=O)OCc1cc(C)cc(O)c1O2 (configuration not stated),Potency,PA-1,inactive
same,Potency,SKOV3,inactive
same,Potency,Tov-21-G,inactive
same,Potency,Tov112D,inactive
O=C1NC(=O)C(c2cnc3ccccn23)=C1c1cn2c3c(cc(F)cc13)CN(C(=O)N1CCCCC1)CC2,Potency,PA-1,17.8 µM (active)
same,Potency,SKOV3,inactive
same,Potency,Tov-21-G,inactive
same,Potency,Tov112D,inactive
same,"activity change, negative = inhibition",[1],-0.987%
C=C1C(=O)OC2C1CCC1(C)C(O)CC=C(C)C21 (configuration not stated),Potency,PA-1,inactive
same,Potency,SKOV3,inactive
same,Potency,Tov112D,inactive
CS(=O)(=O)Nc1ccc2oc3c(OC(F)F)ccc(C(=O)Nc4c(Cl)cncc4Cl)c3c2c1,Potency,PA-1,inactive
same,Potency,SKOV3,inactive
same,Potency,Tov-21-G,inactive
same,Potency,Tov112D,inactive
CNCc1cc(-c2ccccc2F)n(S(=O)(=O)c2cccnc2)c1,Potency,PA-1,inactive
same,Potency,SKOV3,inactive
same,Potency,Tov-21-G,inactive
same,Potency,Tov112D,inactive
CC1OC2OC(=O)C3(C)CC4C5(CO5)C5=CC(=O)OC(C)(C)C5=CC(=O)C4(C)C(C1=O)C23 (configuration not stated),Potency,PA-1,inactive
same,Potency,SKOV3,inactive
same,Potency,Tov112D,inactive
CC(/C=C/C(=O)NO)=C\[C@@H](C)C(=O)c1ccc(N(C)C)cc1,Potency,PA-1,1 µM (active)
same,Potency,SKOV3,1.58 µM (active)
same,Potency,Tov-21-G,3.55 µM (active)
same,Potency,Tov112D,1.78 µM (active)
same,Potency,[1],1.76 µM (active)
same,"activity change, negative = inhibition",[1],-7.11%
Fc1ccc(-c2nc(-c3ccccc3F)[nH]c2-c2ccncc2)cc1,Potency,PA-1,inactive
same,Potency,SKOV3,inactive
same,Potency,Tov-21-G,inactive
same,Potency,Tov112D,inactive
C#Cc1cccc(Nc2nc3cc(C(=O)O)ccc3c3cncnc23)c1,Potency,PA-1,3.55 µM (active)
same,Potency,SKOV3,inactive
same,Potency,Tov112D,inactive
C=C1C(=O)OC2/C=C(\CO)CC/C=C(\C=O)C(OC)C(OC(=O)C(C)CC)C12 (configuration not stated),Potency,PA-1,inactive
same,Potency,SKOV3,inactive
same,Potency,Tov112D,inactive
CC1(C)CN(C(=O)c2ccc(-c3cccc4nc(NC(=O)C5CC5)nn34)cc2)C1,Potency,PA-1,inactive
same,Potency,SKOV3,inactive
same,Potency,Tov-21-G,inactive
same,Potency,Tov112D,inactive
same,Potency,[1],7.87 µM (active)
same,"activity change, negative = inhibition",[1],3.01%
CC1CCCC(O)CCC/C=C/c2cc(OS(=O)(=O)O)cc(O)c2C(=O)O1 (configuration not stated),Potency,PA-1,inactive
same,Potency,SKOV3,inactive
same,Potency,Tov-21-G,inactive
same,Potency,Tov112D,inactive
COc1c(CCC(=O)O)cccc1O[C@@H]1O[C@H](CO)[C@@H](O)[C@H](O)[C@H]1O,Potency,PA-1,inactive
same,Potency,SKOV3,inactive
same,Potency,Tov-21-G,inactive
same,Potency,Tov112D,inactive
C=C1CCCC2(C)CCC(C(C)(C)OC3OC(C)C(O)C(O)C3OC(=O)/C(C)=C\C)CC12 (configuration not stated),Potency,PA-1,inactive
same,Potency,SKOV3,inactive
same,Potency,Tov-21-G,inactive
same,Potency,Tov112D,inactive
CN(C)c1cccc(Oc2cnc(Nc3cccc(O)c3)nc2)c1,Potency,PA-1,inactive
same,Potency,SKOV3,inactive
same,Potency,Tov112D,inactive
C=C1C(=O)O[C@@H]2[C@H]1CC[C@H](C)[C@]1(CCC(=O)O1)C2(C)O (some centres not stated),Potency,PA-1,inactive
same,Potency,SKOV3,inactive
same,Potency,Tov112D,inactive
C1=C/COCc2cc(ccc2OCCN2CCCC2)Nc2nccc(n2)-c2cccc(c2)COC/1,Potency,PA-1,2.82 µM (active)
same,Potency,SKOV3,8.91 µM (active)
same,Potency,Tov-21-G,10 µM (active)
same,Potency,Tov112D,11.2 µM (active)
same,Potency,[1],3.52 µM (active)
CCC[C@@]1(CCc2ccccc2)CC(O)=C([C@H](CC)c2cccc(NS(=O)(=O)c3ccc(C(F)(F)F)cn3)c2)C(=O)O1,Potency,PA-1,inactive
same,Potency,SKOV3,inactive
same,Potency,Tov-21-G,inactive
same,Potency,Tov112D,inactive
same,"activity, negative = cell killing",[2]; [3],-17%
same,"activity, negative = cell killing",[2]; [4],-1.26%
same,"activity, negative = cell killing",[2]; [5],-12.2%
CC1=C(c2ccc(NC(=O)c3c(F)cccc3F)cc2)CN(c2nccs2)CC1,Potency,PA-1,inactive
same,Potency,SKOV3,inactive
same,Potency,Tov-21-G,inactive
same,Potency,Tov112D,inactive
CC[C@H]1OC(=O)[C@H](C)[C@@H](O[C@H]2C[C@@](C)(OC)[C@@H](O)[C@H](C)O2)[C@H](C)[C@@H](O[C@H]2O[C@H](C)C[C@H](N(C)C)[C@H]2O)[C@](C)(O)C[C@@H](C)C(=O)[C@H](C)[C@@H](O)[C@]1(C)O,Potency,PA-1,inactive
same,Potency,SKOV3,inactive
same,Potency,Tov-21-G,inactive
same,Potency,Tov112D,inactive
C=C(C(=O)O[C@H]1C/C(C)=C/CC/C(CO)=C/[C@H]2OC(=O)C(=C)[C@H]12)C(O)CO (some centres not stated),Potency,PA-1,inactive
same,Potency,SKOV3,inactive
same,Potency,Tov112D,inactive
COc1cc2c(cc1OC(C)C)[C@H](c1ccc(Cl)cc1)N(c1ccc(N(C)CC3CCC(N4CCN(C)C(=O)C4)CC3)cc1)C(=O)C2 (some centres not stated),Potency,PA-1,11.2 µM (active)
same,Potency,SKOV3,inactive
same,Potency,Tov112D,inactive
COc1ccnc(CS(=O)c2nc3cc(OC(F)F)ccc3[nH]2)c1OC (configuration not stated),Potency,PA-1,inactive
same,Potency,SKOV3,inactive
same,Potency,Tov-21-G,inactive
same,Potency,Tov112D,inactive
same,"activity, negative = cell killing",[2]; [3],-14.8%
same,"activity, negative = cell killing",[2]; [4],-24.9%
same,"activity, negative = cell killing",[2]; [5],-12.9%
same,Potency,[2]; tumour line A,28.2 µM (active)
same,Potency,astro,inactive
CC1CCCC[C@H]2C(=O)C=C[C@H](O)[C@@H]2CC(=O)O1 (some centres not stated),Potency,PA-1,10 µM (active)
same,Potency,SKOV3,3.55 µM (active)
same,Potency,Tov112D,14.1 µM (active)
